The text below walks through data of PubChem BioAssay.

Assay [1] can be described thus: stimulators of insulin release from INS-1E, primary screen, cell-based, 5 mM glucose, NPC library (AID 1117329). The following applies: rat INS-1E insulin secretion, at 10 µM, stronger effect = higher value.
The nature of assay [2]: growth inhibition of GSK3B-pretreated HCT116 cells – cell-based, CellTiter-Glo, 0.2 to 20 µM (AID 1117336;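 active means compounds lowering colon cancer cell viability after pretreatment blocking the GSK3B kinase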). The settings on record: HCT116 viability after GSK3B inhibitor, at 20 µM, stronger effect = higher value. A general note: Cellular ATP, detected with luciferase, serves as a proxy for viable cell number.
Assay [3] in a line: inhibition of endothelial tube formation, primary screen, imaging, VEGF stimulated, CD31 staining, tube area, NPC library (AID 1117340;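 active means compound that reduces growth-factor-driven endothelial tube area in a mixed cell culture, no cutoff stated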). The settings on record: VEGF-stimulated ADSC/ECFC co-culture, at 10 µM, stronger effect = higher value.
Assay [4] is described as follows: glucagon-like peptide 1 release enhancers, primary assay, NCI-H716 cell line, NPC library (AID 1117341;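 active means compound raises GLP1 secretion from the human gut endocrine cells, with no numeric limit stated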). The settings on record: NCI-H716 cells, at 10 µM, stronger effect = higher value.
A short description of assay [5]: HCT116 colon cancer cell growth inhibition, primary screen, CellTiter-Glo luminescence, NPC library (AID 1117342;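 active means compounds that lower survival of HCT116 colon cancer cells in the luminescence readout, no numeric limit stated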). The following applies: at 20 µM (top of the series).
A short description of assay [6]: CellTiter-Glo luminescent readout of SW480 viability loss, NPC library primary (AID 1117343;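 active means compounds that lower viability of the colon cancer cells in the luminescence readout, with no numeric limit stated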). The following applies: CellTiter-Glo luminescence; at 20 µM (top of the series).
Assay [7] can be described thus: decreased DLD-1 cellular survival, CellTiter-Glo luminescent readout, NPC compound collection, primary HTS (AID 1117346;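 active means compounds that lower survival of DLD-1 colon cancer cells in the luminescence readout, no cutoff given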). The settings on record: DLD-1 viability, CellTiter-Glo luminescence; at 20 µM (top of the series).
The nature of assay [8]: differential killing of epithelial or mesenchymal cells, primary screen, imaging, PC-3E GFP, TEM4-18 mCherry, co-culture (AID 1345086;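 active means compounds killing one labelled cell type while sparing the other, by normalised counts and ratio limits, not self-fluorescent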;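 on all read-outs here: cells exposed to compound for 72 h before imaging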;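 on red/green cell ratio (normalised): normalised mesenchymal count divided by normalised epithelial count so high means epithelial killing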). The following applies: imaging cell counts, at 1 µM; for red/green cell ratio (normalised): actives lie on both sides, counts scaled to control wells, 1 = unselective.
The nature of assay [9]: modulation of C. elegans fzo-1 (AID 1259413; call rule not given here;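 further: fzo-1 mutant C. elegans worms in liquid wells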). The following applies: C. elegans fzo-1 modulator screen, mean read-out; stronger effect = higher value.
The nature of assay [10]: growth inhibition of DIPG glioma cells, dose response, cell-based, JHH-DIPG-1, MIPE4.0, CellTiter-Glo, qHTS (AID 1347062; cut-off not given, nearly all actives have AC50 up to about 27 µM;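 on AC50: cells exposed to compound for two days before readout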). The following applies: JHH-DIPG-1 viability, CellTiter-Glo ATP luminescence.
Assay [11] can be described thus: growth inhibition of DIPG glioma cells, dose response, cell-based, SU-DIPG-IV, MIPE4.0, CellTiter-Glo, qHTS (AID 1347063; cut-off not given, nearly all actives have AC50 up to about 30 µM;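 further: compound exposure lasted 48 hours before the viability readout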). The following applies: SU-DIPG-IV viability, CellTiter-Glo ATP luminescence.
A short description of assay [12]: growth inhibition of DIPG glioma cells, dose response, cell-based, SU-DIPG-XVII, MIPE5.0, CellTiter-Glo, qHTS (AID 1347060; cut-off not given, nearly all actives have AC50 up to about 26 µM;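 on AC50: cells exposed to compound for 48 hours before viability readout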). The following applies: SU-DIPG-XVII viability, CellTiter-Glo ATP luminescence.
Assay [13] is described as follows: growth inhibition of DIPG glioma cells, dose response, cell-based, SU-DIPG-XIII, MIPE4.0, CellTiter-Glo, qHTS (AID 1347061; cut-off not given, nearly all actives have AC50 up to about 37 µM;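 further: cells exposed to compound for 48 hours before readout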). The settings on record: SU-DIPG-XIII viability, CellTiter-Glo ATP luminescence.
A short description of assay [14]: growth inhibition of DIPG glioma cells, dose response, cell-based, SU-DIPG-XIII, MIPE5.0, CellTiter-Glo, qHTS (AID 1347064; cut-off not given, nearly all actives have AC50 up to about 23 µM;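 on AC50: cells exposed to compound for 48 hours before the viability read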). The following applies: SU-DIPG-XIII viability, CellTiter-Glo ATP luminescence.
The test system of assay [15] is Aerobactin synthetase IucA (Klebsiella pneumoniae). Nature of the assay: IucA aerobactin synthetase inhibitors, biochemical, Tocris library, absorbance (AID 1345561; call rule not given here;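 further: 100% = enzyme without compound and 0% = no enzyme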). The following applies: purified IucA enzyme assay, absorbance (OD) read-out; stronger effect = lower value;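 tested at 8 µM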.
[16] abbreviates: measured here: epithelial PC-3E GFP cell survival.
Setting [17] is: measured here: mesenchymal TEM4-18 mCherry cell survival.

“And” between values parts separate entries of the source, which are not always exact repeats. Identical values can stand only once. Inconclusive results are not listed. The source made the active and inactive calls.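 How the source made its calls, unless noted: active means compound raises insulin release from rat beta cells at 5 mM glucose, no numeric limit stated; inactive means the rest.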

On to `O=C(O)/C=C(\CC(=O)O)C(=O)O`, for which, in [1], the insulin secretion stimulation is -2.3% (inactive). Besides, in [2], the viability decrease was 0.55% (inactive). Further, the tube area decrease in [3] is 5.8% (inactive). For the same compound, the GLP1 secretion stimulation in assay [4] was 3.5% (inactive). Further, in [5], the inhibition of viability is 7.4% (inactive). Moreover, the figures for the viability decrease (inhibition) in assay [6] and in assay [7] were 39.3% (inactive) and 11.3% (inactive), respectively. Further, the red/green cell ratio (normalised) in assay [8] is 1.06 (inactive). In addition, the figures for the normalised cell number in assay [8] (setting [16]) and in assay [8] (setting [17]) were 1.18 and 1.25, respectively.
What is called AC50 is the concentration giving half of the maximal activity seen. Take `O=C1Nc2ccc(Cl)cc2[C@@](C#CC2CC2)(C(F)(F)F)O1`: the insulin secretion stimulation in assay [1] is 11.3% (inactive). Besides, the viability decrease in [2] was 86.5% (active). In addition, in assay [3], the tube area decrease is -16% (inactive). The GLP1 secretion stimulation in assay [4] is 21% (active). In assay [5], the inhibition of viability was 87.9% (active). The viability decrease (inhibition) was 114% (active) in assay [6] and 49.4% (inactive) in assay [7]. Further, in [9], the mean signal was 218 (inactive). Moreover, in assay [10], the compound was called inactive. The AC50 in assay [11] is 29.6 µM (active).
As to `CN1CCN(c2cc3c(cc2F)c(=O)c(C(=O)O)cn3-c2ccc(F)cc2)CC1`, in [1], the insulin secretion stimulation is -1.1% (inactive). Also, in assay [2], the viability decrease was 9.9% (inactive). In addition, the tube area decrease in assay [3] is -7.2% (inactive). The GLP1 secretion stimulation in assay [4] was 0.1% (inactive). Moreover, the inhibition of viability in assay [5] was 17.4% (inactive). For the same compound, the viability decrease (inhibition) in [6] was -0.8% (inactive); in assay [7] it was 2.2% (inactive). Besides, the red/green cell ratio (normalised) in assay [8] is 1.21 (inactive) and 1.18 (inactive). The normalised cell number was 0.99 and 0.72 in assay [8] (setting [16]); 1.2 and 0.85 in assay [8] (setting [17]).
`CC(=O)[C@]1(O)Cc2c(O)c3c(c(O)c2[C@@H](O[C@H]2C[C@H](N)[C@H](O)[C@H](C)O2)C1)C(=O)c1ccccc1C3=O`: the insulin secretion stimulation in [1] is -1.8% (inactive). Also, the viability decrease in assay [2] was 84% (active). For the same compound, the tube area decrease in assay [3] was 85.6% (active). In assay [4], the GLP1 secretion stimulation was -0.2% (inactive). The inhibition of viability in [5] is 68.9% (active). Also, the viability decrease (inhibition) in assay [6] was 84.7% (active); in assay [7], 85.5% (active). The mean signal in assay [9] was 267 (inactive). In addition, the concentration at half-maximal activity (AC50) in assay [12] was 0.372 µM (active); in [13], 3.32 µM (active); in [10] it was 0.526 µM (active); in [11], 0.662 µM (active); in assay [14], 11.8 µM (active).
`COc1cc(C(=O)NS(=O)(=O)c2ccccc2C)ccc1Cc1cn(C)c2ccc(NC(=O)OC3CCCC3)cc12`: in [1], the insulin secretion stimulation is 3.85% (inactive). Also, the viability decrease in assay [2] is 106% (active). The tube area decrease in assay [3] was 44.5% (active). In addition, the GLP1 secretion stimulation in [4] is 19.5% (inactive). Besides, the inhibition of viability in [5] was 106% (active). Moreover, the figures for the viability decrease (inhibition) in [6] and in assay [7] were 120% (active) and 98.2% (active), respectively. The mean signal in assay [9] is 223 (inactive). The compound was called inactive in [12]. Moreover, the AC50 in [11] was 20.9 µM (active).
For `Cc1nc2n(c(=O)c1CCN1CCC(c3noc4cc(F)ccc34)CC1)CCC[C@H]2O`, in assay [1], the insulin secretion stimulation is 1.1% (inactive). In addition, the viability decrease in [2] was -7.1% (inactive). For the same compound, the tube area decrease in [3] is 8.8% (inactive). The GLP1 secretion stimulation in [4] was -0.7% (inactive). Moreover, the inhibition of viability in [5] was 20.5% (inactive). Moreover, the results for the viability decrease (inhibition) in [6] and in [7] were -9.1% (inactive) and -6.6% (inactive), respectively. Besides, the red/green cell ratio (normalised) in assay [8] is 1.17 (inactive). For the same compound, the figures for the normalised cell number in [8] (setting [16]) and in assay [8] (setting [17]) were 0.84 and 0.98, respectively.
As to `C/C=C1\[C@H]2C=C(C)C[C@]1(N)c1ccc(=O)[nH]c1C2`, the insulin secretion stimulation in assay [1] was 1.5% (inactive). In addition, the viability decrease in assay [2] was 10.5% (inactive). In assay [3], the tube area decrease is 0.1% (inactive). Also, the GLP1 secretion stimulation in [4] is 3.9% (inactive). Moreover, the inhibition of viability in [5] was 3.1% (inactive). The values for the viability decrease (inhibition) in [6] and in assay [7] were -14.7% (inactive) and 0.1% (inactive), respectively. For the same compound, the red/green cell ratio (normalised) in assay [8] was 1.22 (inactive). Also, the normalised cell number in [8] (setting [16]) is 0.97; in [8] (setting [17]), 1.18.
Turning to `Cc1nccn1CC1CCc2c(c3ccccc3n2C)C1=O` (configuration not stated), the insulin secretion stimulation in [1] is -1.6% (inactive). Further, the viability decrease in assay [2] is -7% (inactive). Besides, in assay [3], the tube area decrease is 1.5% (inactive). Also, the GLP1 secretion stimulation in assay [4] is -1.9% (inactive). The inhibition of viability in [5] is 24.8% (inactive). In addition, the viability decrease (inhibition) is -3.2% (inactive) in assay [6] and -8% (inactive) in [7]. Besides, the mean signal in assay [9] was 237 (inactive). In addition, in assay [10], the result was inactive.
In the case of `Cc1c(Nc2ncccc2C(=O)O)cccc1C(F)(F)F`, the insulin secretion stimulation in assay [1] is -1.5% (inactive). Moreover, in assay [2], the viability decrease is -24.9% (inactive). In assay [3], the tube area decrease is 5.8% (inactive). The GLP1 secretion stimulation in assay [4] was -1.7% (inactive). In addition, the inhibition of viability in assay [5] is 0.73% (inactive). The viability decrease (inhibition) in assay [6] was 75.8% (active); in assay [7], 21.9% (inactive). Besides, in assay [8], the red/green cell ratio (normalised) was 1.03 (inactive) and 0.93 (inactive). The normalised cell number was 1.09 and 1.11 in assay [8] (setting [16]); 1.12 and 1.03 in [8] (setting [17]).
The remaining activity is the signal under treatment as a percentage of the control signal. On to `Clc1ccc2nsnc2c1NC1=NCCN1`, for which the insulin secretion stimulation in assay [1] is 0.4% (inactive). Also, the viability decrease in assay [2] was 1.1% (inactive). The tube area decrease in assay [3] was -9.7% (inactive). For the same compound, the GLP1 secretion stimulation in assay [4] was 2.7% (inactive). Further, the inhibition of viability in [5] is 11.7% (inactive). Besides, the values for the viability decrease (inhibition) in [6] and in assay [7] were 8% (inactive) and 6% (inactive), respectively. Also, in assay [9], the mean signal is 249 (inactive). The remaining activity in [15] is 113% (inactive). For the same compound, the outcome in assay [12], in assay [13] and in assay [14] was inactive.
On to `CCN1CCC[C@H]1CNC(=O)c1cc(S(N)(=O)=O)ccc1OC`, for which, in [1], the insulin secretion stimulation is 1% (inactive). Also, the viability decrease in assay [2] is -4.3% (inactive). The tube area decrease in assay [3] was 10.5% (inactive). Further, the GLP1 secretion stimulation in [4] was -3% (inactive). Also, the inhibition of viability in [5] was -5.3% (inactive). Also, the viability decrease (inhibition) in assay [6] was -4.8% (inactive); in assay [7], -5.7% (inactive). For the same compound, in [9], the mean signal was 274 (inactive). For the same compound, the remaining activity in assay [15] is 123% (inactive).
`Cc1c[nH]c2ccccc12`: in assay [1], the insulin secretion stimulation was -2.3% (inactive). Further, in assay [2], the viability decrease was 3.8% (inactive). For the same compound, the tube area decrease in assay [3] was 5.5% (inactive). Further, the GLP1 secretion stimulation in [4] was -1.7% (inactive). Besides, in [5], the inhibition of viability was 10.3% (inactive). In addition, the viability decrease (inhibition) in assay [6] was 15% (inactive); in [7] it was 10% (inactive). For the same compound, the red/green cell ratio (normalised) in assay [8] was 0.99 (inactive). Moreover, the normalised cell number in assay [8] (setting [16]) worked out at 0.86; in assay [8] (setting [17]), 0.85.
With `O=C1N(c2ccccc2)c2ccccc2C1(Cc1ccncc1)Cc1ccncc1`, in assay [1], the insulin secretion stimulation was 1.2% (inactive). Also, in assay [2], the viability decrease was -9.5% (inactive). The tube area decrease in assay [3] was 17.6% (inactive). Moreover, in [4], the GLP1 secretion stimulation was 2.6% (inactive). Also, the inhibition of viability in assay [5] is -4.7% (inactive). Further, the viability decrease (inhibition) was 23.8% (inactive) in assay [6] and -3.9% (inactive) in [7]. Besides, the mean signal in assay [9] was 247 (inactive). For the same compound, the remaining activity in [15] was 110% (inactive). The compound was classed as inactive in [12], in [13], in assay [10], in assay [11] and in assay [14].
